This assay deals with VDR:RXRa (NR concentration 270 nM, RXRa partner concentration 90 nM). The experiment in a line: PBM binding z-score (relative to random genomic background probes); higher = stronger binding; sequences stand for … in GC…GCGATTGACAGCGTAGAATGAAGG
As to the method:
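Protein-binding microarray (Agilent 4x180K custom design, double-stranded 60-nt probes: 5' GC cap, 34-nt variable region, 24-nt constant primer region; full probe sequence given). Purified or IVT nuclear receptor:RXRα heterodimers (3:1 NR:RXRα, mostly 270:90 nM) or homodimers were incubated for 1 h in PBS with 2% milk and no ligand, then detected with Alexa488 antibodies. Fluorescence from o1-orientation probes (~5 replicates averaged) was converted to z-scores against 500 random hg19 background probes. Variable regions are seed direct-repeat (DR0–DR5) sites, all their single-nucleotide variants and half-site ablations.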
With CGAAATAGGTCATCCAGGACAGTGAATACATTGA, the PBM binding z-score was found to be 5.63. Regarding AATACAGGGTCATCGTAGGCCATAGTACGCACAG, the PBM binding z-score was found to be 5.58. For CCTAGTTGGTTAAGGTCACACACGCTATAGGTAC, the PBM binding z-score stood at 4.4. GCTAGTTGTTCAGTAAAAGGTCACACACCGGTCG registered a PBM binding z-score of 3.93.

TCTATTAGTTGATTAGTGCAACCGAAACAGCGGA returned a PBM binding z-score of 0.827.

Turning to CTACCAAGGTGAACAAGGTCGTTCATTACTATTC, the PBM binding z-score turned out to be 6.53. In the case of CCGAGTAGGTTCTGGGGCATTCAGGCAACGGTGA it was -0.552. Consider CAAACTAGCTCAAGAGGTCAAAGTCCGCTTCCCG, for which the PBM binding z-score was 4.96. Turning to GCTAGTTGGTCAGTAACAGGTCACACACCGGTCG, the PBM binding z-score amounted to 1.68.

In turn, TAGCCTAGGTCAAATCGGGCCAGTATACGCTATA gave a PBM binding z-score of 2.7. With CCTCGGAGGACAACAGGAGGTCACAGCTGCCAGA the figure was 3.53; with TTTTGTAGATCAACAGGAGGTTAAGAAAGATCGA, 0.859; with ATCTCTAGGTAAAGATAGTTCAGTGAATGCAAAT, 0.815.

ATCTCTAGGTAACAAGTTCTGTGAAAGAGAGGAC returned a PBM binding z-score of 0.359. Sequence GCTATTAGTTCAAAGGGCAACCGAATGATTCTCG displayed a PBM binding z-score of 2.63. For GATACAGGGTCAAGGCTAGAGTACGCGTATTGAT, the PBM binding z-score came out at 4.6. With CCTACTGGGCCATCAGGTCATTGGTATCAACGTT the figure was 2.04. With CGTCCAAGCTCAGAGAGGTCAGTGAATGCCGAGT the figure was 2.2; with ATAAGTAGGTTACATCCGGGTCATTCAGGCTATG, 4.06. Turning to CGTCCAAGGTCAAGGTCAGTGTAAGAGACTCGAA, the PBM binding z-score amounted to 4.67. As to AGAATGTGGTTAAGATCAGGGAAACAGAATACAT, the PBM binding z-score is -0.0223. In the case of ATCTCTAGGTAAAGATAGTTCAGTGATTGCAAAT it was 1.07; in that of GGTTGTAGATCAAGGTTAAGAAAGACTAAGCTAA, 0.833.

Turning to TCTCGCAGGCCAGAGGGTCACTCAAGAGGTACGG, the PBM binding z-score was 1.79.

For GCTTACGGGTCGAAGGTTATAGCATGAATAGAAT, the PBM binding z-score turned out to be 2.02. For the sequence TCTAGCAGGCCAGAGGCTCACTCAAGAGGTACGG, the PBM binding z-score is -0.485. With TAGCCTAGGTCATGCGGGCCAGTAAAGTGTCGGC, the PBM binding z-score worked out at 2.75. For the sequence CCAGACAGGTGAAAGGTATCTCAGTCTGGTACGC, the PBM binding z-score was 0.0976. In the case of TGAATGAGGTTATAAGATTAGGGAACGTTGCAAA it was 1.12; in that of GCTGCTAGGTCAGGTTGGTCAGCTCACGGGTACG, 0.52; in that of CCTTACGGGTCAAGGTTATTGCACGGGTGGTACG, 3.42.

The sequence ACTAGCAGGCCAAGTTTGGGTCAGTCAAACAAAG gave a PBM binding z-score of 0.056.

With AGTCAGAGTTCACTAGGTAACGTAAGATTCAGCT, the PBM binding z-score worked out at 4.82.

For the sequence TCTCGGAGGATACGAAGGTCAGAGCTTTCCAGAG, the PBM binding z-score stood at 0.765. With ACTAGCAGGCCAAGTTAGGGTCACTCAAACAAAG, the PBM binding z-score is 3.15. CCTTACGGGTCACGAGGTTATTGCACGACGAGCG came in with a PBM binding z-score of 5.3. Take AGTCAAAGTTCATCTAGGTAACGTAAGATATGCT: the PBM binding z-score stood at 4.59. In the case of CATCCTAGGTCAGGGCCAGTATAGGAGGAACGTT, the PBM binding z-score was determined as 0.731. In the case of CCTGCTAGCTCATGGTCAGCTAATCTACAGTATG, the PBM binding z-score was -0.366.

Take CGTTACGGGTCACGAGGTTATAGCACGACGAGCG: the PBM binding z-score is 5.35.

The values above are taken from the supplement of paper PMC6555819.
